Experiment [1] in a line: anti-His antibody binders, primary screen, artefact control for SMM control protein annotation, biochemical, small-molecule microarray, 635 nm fluorescence (AID 1128).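 Also: score merges feature fluorescence with signal-to-noise for each printed compound spot.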 The conditions noted are these: anti-His Alexa647 antibody binding, higher = more signal.
For experiment [2], the system named is Human papillomavirus type 1a E7 protein (residues 1-88). The experiment is described as follows: HPV1a E7 small-molecule binders, primary screen, biochemical, small-molecule microarray, residues 1-88, 635 nm (AID 1129). The conditions noted are these: small-molecule microarray binding, fluorescence 635 nm; higher = more signal.
In experiment [3] the target is Focal adhesion kinase 1 (Homo sapiens) (UniProt Q05397). Briefly: small-molecule microarray binders of FAK, primary screen, biochemical, 635/667 nm fluorescence, BSA, DTT (AID 1130).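 Also: composite of spot emission at 667 nm and signal to noise over triplicate slides.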 The conditions noted are these: PTK2 binding, 635 nm fluorescence, higher = more signal.
Experiment [4] has as its system Fibrinogen (Alexa647-labelled). The experiment is described as follows: fibrinogen binders on compound microarrays, profiling panel, artefact control for SMM control-protein annotation, biochemical, small-molecule microarray, 635/667 nm fluorescence (AID 1131).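 Also: z-score merges 667 nm fluorescence with per-spot signal-to-noise over triplicate slides.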 The conditions noted are these: fibrinogen-A647 binding fluorescence, higher = more signal.
Experiment [5] has as its target Follistatin (Homo sapiens) (UniProt P19883). The experiment is described as follows: follistatin binders on small-molecule microarrays, primary screen, biochemical, small-molecule microarray, 635/667 nm fluorescence (AID 1132). To be noted: FST binding, 635 nm fluorescence, higher = more signal.
Experiment [6] has as its target Fibroblast growth factor 2 (Homo sapiens) (UniProt P09038). Briefly: FGF2 binders on small-molecule microarrays, primary screen, biochemical, small-molecule microarray, 635/667 nm fluorescence (AID 1133). The conditions noted are these: small-molecule microarray binding, FGF2, fluorescence 635/667; higher = more signal.
The nature of experiment [7]: mitochondrial membrane potential change in A549 cells, profiling panel, cell-based, JC-1 fluorescence, basal, 24 h, 100 nL (AID 1138).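 Also: A549 lung adenocarcinoma cells under basal conditions with no added stimulus; test concentration not given here.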 The conditions noted are these: higher = more signal.
Experiment [8] concerns Lefty1. Briefly: Lefty1 binders on small-molecule microarrays, primary screen, biochemical, small-molecule microarray, 635/667 nm fluorescence (AID 1139). To be noted: small-molecule microarray binding, fluorescence 635/667; higher = more signal.
In experiment [9] the test system is wheat germ agglutinin (Triticum aestivum), Alexa647-labelled. The experiment is described as follows: wheat germ agglutinin binders on compound microarrays, profiling panel, artefact control for SMM control-protein annotation, biochemical, small-molecule microarray, 635/667 nm fluorescence (AID 1140).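 Also: score merges 667 nm feature emission with signal to noise over triplicate slides.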 To be noted: WGA-A647 binding, 635 nm fluorescence, higher = more signal.

In experiment [10] the target is Luciferin 4-monooxygenase (Photinus pyralis) (UniProt P08659). Briefly: firefly luciferase enzyme inhibitors, primary screen, biochemical, luminescence, purified enzyme, 2006 set (AID 1141).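 Also: cell-free assay with purified firefly luciferase at 100 ng per well in PBS; test concentration not given here.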 To be noted: SteadyGlo luminescence, 30 min, higher = more signal, called active from +8 up or from −8 down.
For experiment [11], the system named is Wnt5a (protein binding on small-molecule microarray). Briefly: Wnt5a binders on small-molecule microarray, primary screen, biophysical, 635/667 nm fluorescence (AID 1142).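 Also: fluorescence read at 667 nm with signal to noise per printed feature.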 To be noted: 635 nm fluorescence, higher = more signal.
Experiment [12] can be described thus: cell viability in Huh7 cells, primary screen, cytotoxicity control for HCV replication inhibitor project, CellTiter-Glo luminescence, basal, 48 h (AID 1143).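 Also: Huh7 hepatoma cells carrying a hepatitis C replication reporter with no stimulus; test concentration not given here.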 The conditions noted are these: Huh7 HCV replicon, higher = more signal, called active from +8 up or from −8 down.
A short description of experiment [13]: P. aeruginosa biofilm formation inhibitors, primary screen, PAO1 strain, BacTiter-Glo luminescence, LB-PBS (AID 1144). The conditions noted are these: 12 h, higher = more signal.
Experiment [14] can be described thus: CREB reporter modulators without forskolin, primary screen, cell-based, PC12, CRE-LacZ reporter, unstimulated (AID 1145). The conditions noted are these: no forskolin, luminescence, 4.5 h, higher = more signal, called active from +8 up or from −8 down.
A short description of experiment [15]: CREB reporter modulators under forskolin, primary screen, cell-based, PC12, CRE-LacZ reporter, forskolin-stimulated (AID 1146).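 Also: PC12 cells with 6xCRE LacZ reporter stimulated by forskolin 10 µM; beta-galactosidase reporter signal reflecting CREB driven transcription.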 The conditions noted are these: luminescence, 4.5 h, higher = more signal, called active from +8 up or from −8 down.
Experiment [16] concerns the target Streptavidin (Streptomyces avidinii) (UniProt P22629). The experiment is described as follows: streptavidin binders on small-molecule microarray, primary screen, artefact control for SMM compound annotation, biophysical, 635/667 nm fluorescence (AID 1147).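 Also: signal reflects streptavidin binding to arrayed compounds as a control protein.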 The conditions noted are these: streptavidin binding, higher = more signal.
A short description of experiment [17]: small-molecule binders of probe aInhba, primary screen, biochemical, small-molecule microarray, 635/667 nm fluorescence (AID 1148).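 Also: score merges 667nm spot fluorescence with signal-to-noise for antibody binding to printed compounds.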 To be noted: higher = more signal.
Experiment [18] deals with Torsin-1A (Homo sapiens) (UniProt O14656). Briefly: torsin A binders from cell lysate, primary screen, small-molecule microarray, wild-type, 635/667 nm (AID 1149). The conditions noted are these: COS7 hTOR1A-WT lysate, 635 nm fluorescence, higher = more signal.
Experiment [19] shares this target. The experiment is described as follows: small-molecule binders of mutant TOR1A in lysate, primary screen, cell lysate, small-molecule microarray, COS7 lysate, 635/667 nm fluorescence (AID 1150).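 Also: score pools 667 nm emission and signal to noise measuring lysate protein binding.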 To be noted: COS7 hTOR1A mutant lysate, 635 nm fluorescence, higher = more signal.
Experiment [20] concerns Sonic hedgehog protein (Shh). The experiment is described as follows: small-molecule binders of Shh protein, primary screen, biochemical, small-molecule microarray, 635/667 nm fluorescence (AID 1151).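 Also: Shh protein binding to compounds spotted on small-molecule microarray slides; score combines spot fluorescence intensity with signal-to-noise across triplicate slides.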 To be noted: small-molecule microarray binding, 635 nm fluorescence; higher = more signal.

The structures appear in SMILES notation. The source made the active and inactive calls. Unless noted, no rule for the calls is given here.

Fibroblast growth factor 2 (Homo sapiens), sequence (P09038 whole entry, looked up): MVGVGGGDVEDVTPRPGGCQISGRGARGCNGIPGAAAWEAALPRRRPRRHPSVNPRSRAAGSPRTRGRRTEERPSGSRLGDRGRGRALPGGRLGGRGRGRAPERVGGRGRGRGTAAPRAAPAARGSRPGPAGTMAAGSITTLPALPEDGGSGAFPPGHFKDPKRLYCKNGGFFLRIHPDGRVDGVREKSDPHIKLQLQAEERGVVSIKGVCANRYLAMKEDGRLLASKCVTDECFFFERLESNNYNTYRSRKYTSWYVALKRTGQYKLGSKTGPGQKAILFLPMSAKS
Torsin-1A (Homo sapiens), sequence (O14656 whole entry, looked up): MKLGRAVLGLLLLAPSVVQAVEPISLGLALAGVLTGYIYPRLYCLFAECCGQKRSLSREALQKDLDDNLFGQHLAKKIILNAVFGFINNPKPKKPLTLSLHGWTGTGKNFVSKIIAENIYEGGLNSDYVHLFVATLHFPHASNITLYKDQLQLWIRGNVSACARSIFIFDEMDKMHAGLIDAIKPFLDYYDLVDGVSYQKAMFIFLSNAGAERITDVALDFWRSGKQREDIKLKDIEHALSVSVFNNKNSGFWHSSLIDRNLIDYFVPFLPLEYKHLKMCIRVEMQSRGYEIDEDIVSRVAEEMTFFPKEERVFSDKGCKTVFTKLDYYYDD
Focal adhesion kinase 1 (Homo sapiens), sequence (Q05397 whole entry, looked up): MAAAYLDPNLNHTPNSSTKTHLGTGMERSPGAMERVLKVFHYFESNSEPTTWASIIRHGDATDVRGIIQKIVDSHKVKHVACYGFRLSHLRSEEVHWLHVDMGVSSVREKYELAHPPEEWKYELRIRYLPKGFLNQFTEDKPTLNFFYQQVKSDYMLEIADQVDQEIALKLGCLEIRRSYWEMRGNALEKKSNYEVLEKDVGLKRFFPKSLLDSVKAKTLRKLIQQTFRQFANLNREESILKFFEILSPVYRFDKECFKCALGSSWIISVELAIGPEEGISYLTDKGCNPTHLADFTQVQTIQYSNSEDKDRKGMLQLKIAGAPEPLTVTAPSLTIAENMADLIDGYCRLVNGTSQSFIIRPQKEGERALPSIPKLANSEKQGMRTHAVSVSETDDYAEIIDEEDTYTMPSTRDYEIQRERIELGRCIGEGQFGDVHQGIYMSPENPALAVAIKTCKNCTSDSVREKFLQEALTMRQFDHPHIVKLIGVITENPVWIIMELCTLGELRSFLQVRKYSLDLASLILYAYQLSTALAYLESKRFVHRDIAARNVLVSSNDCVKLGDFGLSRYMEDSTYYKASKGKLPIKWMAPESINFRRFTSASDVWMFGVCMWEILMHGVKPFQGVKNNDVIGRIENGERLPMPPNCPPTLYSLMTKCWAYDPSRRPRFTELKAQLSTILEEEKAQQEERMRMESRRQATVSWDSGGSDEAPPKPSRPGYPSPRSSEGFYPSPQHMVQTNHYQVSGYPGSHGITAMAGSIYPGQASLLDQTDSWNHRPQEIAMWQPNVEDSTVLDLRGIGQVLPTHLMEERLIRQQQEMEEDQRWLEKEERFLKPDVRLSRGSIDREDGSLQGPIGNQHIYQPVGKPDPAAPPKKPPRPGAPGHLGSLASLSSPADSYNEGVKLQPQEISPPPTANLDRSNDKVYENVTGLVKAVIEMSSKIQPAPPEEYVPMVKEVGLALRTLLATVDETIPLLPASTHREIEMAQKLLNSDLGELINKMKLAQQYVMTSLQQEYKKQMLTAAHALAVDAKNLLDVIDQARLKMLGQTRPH
Follistatin (Homo sapiens), sequence (P19883 whole entry, looked up): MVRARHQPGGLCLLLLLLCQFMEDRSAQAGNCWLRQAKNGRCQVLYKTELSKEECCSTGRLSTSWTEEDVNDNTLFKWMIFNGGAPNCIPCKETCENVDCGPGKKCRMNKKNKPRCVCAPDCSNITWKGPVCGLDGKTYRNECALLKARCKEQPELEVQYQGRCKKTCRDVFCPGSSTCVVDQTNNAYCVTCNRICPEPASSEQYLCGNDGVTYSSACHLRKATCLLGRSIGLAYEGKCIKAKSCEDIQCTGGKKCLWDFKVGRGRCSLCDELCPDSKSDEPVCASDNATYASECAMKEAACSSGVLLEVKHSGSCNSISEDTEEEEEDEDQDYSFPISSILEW
Streptavidin (Streptomyces avidinii), sequence (P22629 whole entry, looked up): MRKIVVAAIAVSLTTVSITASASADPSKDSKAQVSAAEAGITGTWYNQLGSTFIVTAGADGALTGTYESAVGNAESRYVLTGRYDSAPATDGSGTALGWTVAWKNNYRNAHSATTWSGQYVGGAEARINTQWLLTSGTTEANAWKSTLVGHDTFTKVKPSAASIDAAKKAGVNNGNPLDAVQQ
Luciferin 4-monooxygenase (Photinus pyralis), sequence (P08659 whole entry, looked up): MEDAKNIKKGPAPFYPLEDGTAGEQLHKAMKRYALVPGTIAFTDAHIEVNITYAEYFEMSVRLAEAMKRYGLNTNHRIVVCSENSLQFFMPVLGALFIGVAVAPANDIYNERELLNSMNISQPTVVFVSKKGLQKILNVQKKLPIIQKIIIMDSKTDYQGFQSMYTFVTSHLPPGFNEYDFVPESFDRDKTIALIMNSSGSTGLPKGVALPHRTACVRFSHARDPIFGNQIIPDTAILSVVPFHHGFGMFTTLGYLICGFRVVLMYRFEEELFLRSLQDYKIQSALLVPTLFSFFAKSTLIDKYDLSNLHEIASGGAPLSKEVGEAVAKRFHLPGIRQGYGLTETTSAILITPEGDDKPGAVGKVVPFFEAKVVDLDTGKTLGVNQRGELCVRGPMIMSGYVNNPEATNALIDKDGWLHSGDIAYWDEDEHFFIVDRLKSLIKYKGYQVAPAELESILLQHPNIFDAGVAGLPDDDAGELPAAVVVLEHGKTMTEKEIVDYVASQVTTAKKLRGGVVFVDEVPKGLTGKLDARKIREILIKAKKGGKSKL

For the molecule `COCCOC(=O)N1C(=O)[C@@]2(c3cc(C#CC4=CCCCC4)ccc31)[C@H](C(=O)Nc1nc3ccccc3s1)[C@H]1C(=O)O[C@H](c3ccccc3)[C@H](c3ccccc3)N1[C@@H]2c1ccccc1OCCO`, the composite z-score in [1] turned out to be 0.772; in experiment [2] it was 1.19; in experiment [3], 2.14; in experiment [4], 0.766; in [5], 1.38; in [6], 0.946. Also, the composite z-score was 1.21 in experiment [8]; 0.845 in [9]; 0.697 in experiment [11]; 1.19 in experiment [16]; 0.973 in experiment [17]; 0.0595 in experiment [18]. Besides, the composite z-score in experiment [19] came out at 0.956; in [20] it was 1.49. In addition, the z-score in experiment [7] was -2.18; in [10], -1.88 (inactive); in experiment [12], -5.66 (inactive); in [13], -1.29 (inactive); in experiment [14], -0.878 (inactive); in experiment [15], -1.09 (inactive).
As for `CC(C)N1C(=O)[C@@]2(Cc3ccccc31)c1ccccc1C(=O)N(C1CCCCC1)[C@H]2c1ccc(CO)cc1`, the composite z-score is -0.192 in [1]; 0.37 in experiment [2]; -0.0723 in [3]; 0.193 in [4]; 1.33 in [5]; 0.254 in experiment [6]. Moreover, the composite z-score in [8] was 0.958; in experiment [9], -0.01; in experiment [11] it was 0.0034; in [16] it was -0.169; in experiment [17], -0.0987; in [18], -0.245. The composite z-score in [19] was 0.333; in experiment [20], 1.99. Further, the z-score in experiment [7] was -0.958; in [10], 1.11 (inactive); in experiment [12] it was -0.8 (inactive); in experiment [13] it was -0.868 (inactive); in experiment [14] it was -0.141 (inactive); in [15], 0.815 (inactive).
For the molecule `C=CC[C@]1(C(=O)N2CCCCC2)N=C(c2ccc(OCCCO)cc2)O[C@H]1c1ccccc1`, the composite z-score in experiment [1] was 2.2; in experiment [2], 1.19; in [3], 0.702; in experiment [4] it was 0.928; in [5], 1.3; in experiment [6] it was -0.165. Besides, the composite z-score was -0.395 in [8]; 0.676 in [9]; 0.15 in experiment [11]; 0.224 in experiment [16]; 0.573 in [17]; 0.29 in experiment [18]. The composite z-score was 1.11 in [19] and -0.328 in experiment [20]. Also, the z-score in experiment [7] is 1.48; in experiment [10], -0.728 (inactive); in experiment [12] it was -3.83 (inactive); in experiment [13], 0.351 (inactive); in experiment [14] it was 2.73 (inactive); in experiment [15], 0.0819 (inactive).
In the case of `O=C1NC(=O)C2C1C=CC(C(O)c1cccc3ccccc13)N2Nc1ccccn1` (stereo not given), the composite z-score is 1.97 in experiment [1]; 0.158 in experiment [2]; 0.132 in experiment [3]; -0.207 in experiment [4]; 0.169 in [5]; 0.11 in [6]. Further, the composite z-score was -0.34 in experiment [8]; 0.0591 in experiment [9]; 0.0051 in experiment [11]; 0.278 in [16]; 0.185 in experiment [17]; 0.16 in [18]. Further, the composite z-score in [19] was 0.231; in experiment [20], -0.516. The z-score is 1.55 in [7]; 0.135 (inactive) in experiment [10]; 0.697 (inactive) in experiment [12]; -0.484 (inactive) in experiment [13]; -0.522 (inactive) in [14]; -0.285 (inactive) in experiment [15].
For the molecule `C=CCOC(=O)[C@H]1[C@@H]2C(=O)O[C@@H](c3ccccc3)[C@@H](c3ccccc3)N2[C@@H](c2ccc(OCCOC(=O)[C@@H]3C[C@@H]4C(=O)N5CCC[C@H]5C(=O)N4[C@@H]3c3cccc(OCCO)c3)cc2)[C@]12C(=O)Nc1ccccc12`, the composite z-score in experiment [1] was 2.53; in [2], 1.19; in experiment [3], 0.701; in [4], 0.686; in experiment [5] it was 1.3; in [6] it was 1.51. The composite z-score is 1.14 in [8]; 0.847 in [9]; 0.537 in experiment [11]; -0.274 in [16]; 0.325 in experiment [17]; 0.459 in experiment [18]. For the same molecule, the composite z-score is 0.767 in [19] and 1.56 in experiment [20]. Besides, the z-score in experiment [7] is -1.5; in experiment [10] it was -0.187 (inactive); in experiment [12], 0.0308 (inactive); in experiment [13], -0.0247 (inactive); in experiment [14], -0.675 (inactive); in experiment [15], 0.0527 (inactive).

(Values after PubChem BioAssay.)
